In PubChem BioAssay AID771 (SRMLSC, 2007):
Out of some 3,300 compounds screened, about 55 (2%) were called active.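 Rule for the calls: active = growth inhibition above 90%, meaning viable cell count by imaging cut by more than 90% versus vehicle controls; inactive = growth inhibition below 90%.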 The entries come from a sample that favours actives as a whole.

Experiment: HT29 colon tumor cell growth inhibition, primary screen, imaging, high content imaging, 48 h, CellTiter-Glo (AID 771);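 for condensed nuclei: condensed means Hoechst nuclear area under control median minus 1.5 SD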
Conditions: HCS imaging cell count, at 10 µM, stronger effect = higher value; for condensed nuclei: measured here: percent cells with condensed nuclei
[1] = measured here: ATP CellTiter-Glo viability inhibition

Compound	growth inhibition	condensed nuclei [%]	growth inhibition [1] [%]
Cc1ccc(CNC(=O)c2cc3c(=O)n4ccccc4nc3n(Cc3ccco3)c2=N)cc1	38.7% (inactive)	1.03	10.6
COC(=O)CSc1nc2sc3c(c2c(=O)n1C1CCCCC1)CCN(C)C3	31.7% (inactive)	4.17	-21.3
CC1CN(C2CCN(C(=O)c3ccccc3Cl)CC2)CC(C)O1 (centres undefined)	-18.6% (inactive)	4.01	-39.5
CCCOC(=O)CSC1=C(C#N)C(c2ccc3c(c2)OCO3)CC(=O)N1 (centres undefined)	75.6% (inactive)	7.29	56.6
C=CCNc1nc(N2CCOCC2)c(C#N)c2c1CN(C)CC2	-13.1% (inactive)	0.96	-3.95
CCN(CC)CCNc1ncnc2c1[nH]c1ccc(OC)cc12	68.1% (inactive)	4.62	44
CC1(C)Cc2nc(N)c(C(=O)NCCO)cc2CO1	-4.53% (inactive)	3.27	-20.8
CCOC(=O)CSC1=C(C#N)C(c2ccc3c(c2)OCO3)CC(=O)N1 (centres undefined)	90.1% (active)	12.2	66.1
CN(C)CCC=C1c2ccccc2CCc2ccccc21	28.2% (inactive)	6.45	
COC(=O)c1cc(Br)c(=O)n(CCc2ccc(F)cc2)c1	43.4% (inactive)	1.12	17.2
CCC1(C)Cc2c(sc3c2c(=O)n(C)c2nnc(SCC(=O)c4ccc(Cl)cc4)n32)CO1 (centres undefined)	0.56% (inactive)	13.8	9.73
Clc1ccc(-n2ncc3c(NCc4ccccn4)ncnc32)cc1	38.1% (inactive)	3.3	0.14
COCCOC(=O)C1=C(C)NC(SCC(=O)NC(C)(C)C)=C(C#N)C1c1ccco1 (centres undefined)	34.7% (inactive)	3.96	-24.4
CC(=O)/C=C(\C)NCCNc1c(F)c(F)c(CO)c(F)c1F	23.4% (inactive)	1.42	0.5
CN1CCN(CCCN2c3ccccc3Sc3ccc(Cl)cc32)CC1	-16.4% (inactive)	1.86	
C=CCOC(=O)C1=C(C)NC(SCC(=O)Nc2ccc(C)c(Cl)c2)=C(C#N)C1c1ccco1 (centres undefined)	91.3% (active)	8.14	45.8
C=CCn1c(N)c(C(=O)OC(C)(C)C)c2nc3ccccc3nc21	56.4% (inactive)	2.73	24.8
Cc1[nH]c2ccc(F)cc2c(=O)c1SC(F)(F)C(F)C(F)(F)F (centres undefined)	31.7% (inactive)	3.08	-13.7
CCN(CC)CCNC(=O)c1ccccc1N	25.6% (inactive)	0.38	4.22
CCNC(=O)Nn1c(C)nnc1C	-8.98% (inactive)	1.64	-2.65
Clc1ccc2[nH]c3c(NCCN4CCOCC4)ncnc3c2c1	90.1% (active)	8.91	74.8

Compound	growth inhibition	condensed nuclei [%]	growth inhibition [1] [%]
O=c1c(C=NCCCn2ccnc2)c(-c2ccccc2)[nH]n1-c1nc2ccccc2s1	1.39% (inactive)	3.29	1.73
C=CCn1c(-c2ccccc2)n[nH]c1=S	-21.6% (inactive)	2.91	-24.2
O=C1[C@@H]2[C@H](C(=O)N1O)[C@H]1C=C[C@@H]2C1	1.8% (inactive)	1.79	-19.1
C[C@]12CC[C@@H]3c4ccc(O)cc4CC[C@H]3[C@@H]1CC[C@@H]2OC(=O)CCC(=O)O	-33.9% (inactive)	0.84	
CCN1CCN(c2nc3c(C)cccn3c(=O)c2/C=C(\C#N)S(=O)(=O)c2ccccc2)CC1	9.15% (inactive)	2.58	7.42
O=C(CCN1CCc2ccccc2CC1)c1ccc2c(c1)OCCO2	18.3% (inactive)	1.32	14.1
CCCCCCn1cc(C(=O)O)c(=O)c2ccccc21	-27.6% (inactive)	2.69	1.82
CC/C(C)=C1\SC(N2CCN(C(C)=O)CC2)=NC1=O	-12% (inactive)	2.39	-28.4
CCCOc1ccc2nc(NC(=O)OC)[nH]c2c1	78.7% (inactive)	35.7	
COc1cccc(N2CCN(c3ncnc4c3[nH]c3ccc(F)cc34)CC2C)c1 (centres undefined)	91.7% (active)	4.17	89.4
COc1ccc(/C(O)=C2\C(=O)C(=O)N(c3cc(C)on3)C2c2cccc(OC)c2OC)cc1C (centres undefined)	37.5% (inactive)	2.33	-6.66
N#CC1=C(N)NC(SCc2ccc(F)cc2)=C(C#N)C12CCCCC2	95.4% (active)	27.3	69.3
Cc1cc(C)nc(NC2=NCC(=O)N2c2cccc(Cl)c2)n1	27.2% (inactive)	3.28	-9.73
Cc1occc1C(=O)OCC(=O)Nc1ccc(F)cc1	41.9% (inactive)	4.91	18.1
OC(CCN1CCCC1)(c1ccccc1)C1CCCCC1 (centres undefined)	57.7% (inactive)	7.95	
Oc1ccccc1-c1nc(NCCN2CCOCC2)c2ccccc2n1	83.2% (inactive)	16.5	73.4
COCCNc1oc(-c2ccc(C)cc2)nc1C#N	11.6% (inactive)	2.76	-12.3
Cc1cccc(-n2ncc3c(NCCN4CCOCC4)ncnc32)c1	15.5% (inactive)	3.92	9.31
COc1ccc(C(=O)CSC2=C(C#N)C3(CCCCC3)C(C#N)=C(N)N2)cc1	27% (inactive)	7.53	4.09
COCc1cc(=O)[nH]c(Nc2nc3ccc(C)cc3o2)n1	93% (active)	0	69.7
CCN1CCc2c(C#N)c(N3CCOCC3)nc(NCc3ccccc3)c2C1	21.2% (inactive)	2.32	14.1

Compound	growth inhibition	condensed nuclei [%]	growth inhibition [1] [%]
CC1CN(C2CCN(C(=O)COc3ccccc3)CC2)CC(C)O1 (centres undefined)	-1.5% (inactive)	2.3	-3.33
CCN1CCc2c(C#N)c(NCc3ccccc3)nc(N(CC)CC)c2C1	-3.81% (inactive)	2.33	-0.65
CN=C1c2cc3c(Br)c(OC)ccc3n2CCN1C	13.5% (inactive)	1.37	20.4
N#CC1=C(N)NC(SCc2ccc(Cl)cc2)=C(C#N)C12CCCCC2	79.6% (inactive)	17.1	70.5
CCOc1ccc(-c2nn3c(-c4ccc(OC)cc4)nnc3s2)cc1	10.5% (inactive)	2.81	4.54
CCN(CC)c1ccc(-c2nn3c(-c4cccnc4)nnc3s2)cc1	90.1% (active)	4.92	75
CCn1nnc(C(=O)O)c1C(=O)O	-4.1% (inactive)	2.3	-5.53
Fc1ccc2[nH]c3c(N4CCN(c5ccccc5)CC4)ncnc3c2c1	81.6% (inactive)	29.2	84.2
CCOC(=O)C1=C(c2ccccc2)NC(SCC(=O)Nc2ccccc2C)=C(C#N)C1c1ccco1 (centres undefined)	91% (active)	11	75.3
CN(C1CCS(=O)(=O)C1)S(=O)(=O)c1cccc2nsnc12 (centres undefined)	-12.3% (inactive)	8.15	2.06
c1ccc(CN2CCN(c3ncnc4c3[nH]c3ccccc34)CC2)cc1	89.4% (inactive)	10.8	57.3
Cc1cc(CC(=O)O)c(C)cc1CC(=O)O	-42% (inactive)	2.43	-0.43
COc1ccc2[nH]c3c(N4CCN(Cc5ccc6c(c5)OCO6)CC4)ncnc3c2c1	40.6% (inactive)	3.53	20.9
CC(C)CNC(=O)c1c(N)n(/N=C/c2ccccn2)c2nc3ccccc3nc12	-40% (inactive)	2.54	-5.64
CN1CCc2c(C#N)c(N3CCCCC3)nc(NCc3ccccc3)c2C1	94.8% (active)	19.2	84.9
Cc1cc(=O)oc(C)c1C(=O)N[C@@H]1CCCCNC1=O	-26.2% (inactive)	2.68	-3.89
CCOC(=O)c1c(-c2cccs2)csc1NC(=O)CCCC(=O)O	5.6% (inactive)	1.96	4.31
CNCCCC12CCC(c3ccccc31)c1ccccc12	95% (active)	18.3	
Clc1ccc(-n2ncc3c(NCc4ccco4)ncnc32)cc1	92.3% (active)	19.6	76.5
CC(C)C1Cc2c(C#N)c(N)sc(=S)c2CO1 (centres undefined)	-17.8% (inactive)	3.02	-10.1
CN1CCN(c2ncnc3c2[nH]c2ccc(F)cc23)CC1	64.5% (inactive)	2.81	10

Compound	growth inhibition	condensed nuclei [%]	growth inhibition [1] [%]
Cc1c(N=Cc2c(O)n(C3CCCCC3)c(=O)[nH]c2=O)c(=O)n(-c2ccccc2)n1C	-40.9% (inactive)	2.12	-6.25
OCCN1CCN(CCCN2c3ccccc3Sc3ccc(C(F)(F)F)cc32)CC1	99.7% (active)	57	
c1ccc2c(c1)[nH]c1c(N3CCSCC3)ncnc12	57.5% (inactive)	0.5	9.84
COC(=O)c1cc(Br)c(=O)n(Cc2ccco2)c1	48.5% (inactive)	2.45	-15.8
c1ccc(-c2nc(NCC3CCCO3)c3ccccc3n2)nc1 (centres undefined)	16.9% (inactive)	2.06	30.9
CCCCCCCCNC(C)C(O)c1ccc(SC(C)C)cc1 (centres undefined)	99.7% (active)	50	
Cc1ccc(C(=O)CSC2=C(C#N)C(c3ccco3)C3=C(CCCC3=O)N2)cc1 (centres undefined)	86% (inactive)	6.33	77.7
Clc1ccc2[nH]c3c(NCCCN4CCOCC4)ncnc3c2c1	97.5% (active)	33	90
CCOC(=O)C1=C(C)NC(SCC(=O)Nc2nc(C)cs2)=C(C#N)C1c1cccs1 (centres undefined)	95.4% (active)	11.1	77.6
COC(=O)c1cccc(Nc2cc(C)nc(-c3ccccc3O)n2)c1	91.6% (active)	8.33	77.4
CCOC(=O)CSc1nc(N(C)C)nc(N(C)C#N)n1	27.7% (inactive)	1.4	-19.8
CCCc1nnc(NC(=O)c2c(O)c3c([nH]c2=O)CCCC3)s1	-9.28% (inactive)	7.28	-32.6
COc1ccc(C(C)=O)cc1CSCCC(=O)O	-39.8% (inactive)	1.66	-10.3
CCOc1ccc(-c2nnc3sc(COc4ccccc4)nn23)cc1	41.5% (inactive)	2.51	-17
CCOc1ccc2nc(SCC(=O)Nc3ncccn3)[nH]c2c1	-11.5% (inactive)	3.9	0
CCOC(=O)c1[nH]c2ccc(OC)cc2c1NC(=O)CCN1CCc2ccccc2C1	24.3% (inactive)	9.73	4.08
CC(NCCC(c1ccccc1)c1ccccc1)c1ccccc1 (centres undefined)	95.3% (active)	28.3	
Cc1nc(=O)c(-c2ccccc2)c(C)n1-c1ccc(S(N)(=O)=O)cc1	-25.6% (inactive)	2.99	-8.56
